# D1 ag: activates the human D1 dopamine receptor; P21728; HEK293 T-REx D1 cells, calcium flux, agonist mode; activation, % at 2 µM; 360,000 tested, 1% active; AID 504660; also: 0% is about no effect
#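 Tetracycline-induced HEK293 TREx D1 cells, force-coupled to calcium signalling, were dye-loaded with a no-wash calcium kit. Compound was pin-added after a 10 s baseline. Fluorescence was read kinetically at 1 cycle/s for 180 s, with calcium rises flagged as agonism.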
# TRHR PAM: allosterically enhances the human TRH receptor. P34981. TRHR cells, fluo-8 calcium fluorescence, EC20 TRH enhancement. enhancement, % at 2 µM. 360,000 tested, 0.66% active; in the data active = enhancement above about 30%; also: 0% is about no effect
#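 Enhancer read-out: after compound pinning and an initial kinetic agonist-mode read, an EC20 of TRH (10 nM final) was injected and fluo-8 calcium signal (Ex 480/Em 530) followed at 1 s/cycle for 100 cycles in TRHR-expressing cells.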
# D1 antagonist: antagonists of human D1 dopamine receptor | P21728 | HEK293 TREx D1 cells, calcium flux, dopamine EC80; active compounds read low | activity change, negative = inhibition, % at 10 µM | 360,000 tested, 3.2% active | AID 504652; in the data active = activity change below about -30%; also: % is scaled to controls: 0 for no effect and ±100 for the full control effect
#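 After overnight tetracycline induction at 30 C, force-coupled D1 HEK293 cells took up a no-wash calcium dye at room temperature. Compounds were added and monitored 180 s, and the response to EC80 dopamine was then recorded.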
# USP1 inh: inhibitors of human USP1/UAF1 deubiquitinase. recombinant USP1/UAF1, Ub-Rhodamine cleavage fluorescence. O94782. Potency, µM (highest dose often 57.1 µM), inactives show top-dose activity change, negative = inhibition, most hits filed as inhibitors. 390,000 tested, 0.23% active. AID 743255; active = well fitted inhibition curve with a large enough effect; inconclusive = small, poorly fitted or top-dose-only effect; inactive = no such curve, though single readings can be large or run the other way; also: potency is read from the fitted curve at half-maximal effect; % is scaled to controls: 0 for no effect and ±100 for the full control effect; nearly all actives have a fitted effect of over 60% in size
# Target sequence (O94782 whole entry, looked up): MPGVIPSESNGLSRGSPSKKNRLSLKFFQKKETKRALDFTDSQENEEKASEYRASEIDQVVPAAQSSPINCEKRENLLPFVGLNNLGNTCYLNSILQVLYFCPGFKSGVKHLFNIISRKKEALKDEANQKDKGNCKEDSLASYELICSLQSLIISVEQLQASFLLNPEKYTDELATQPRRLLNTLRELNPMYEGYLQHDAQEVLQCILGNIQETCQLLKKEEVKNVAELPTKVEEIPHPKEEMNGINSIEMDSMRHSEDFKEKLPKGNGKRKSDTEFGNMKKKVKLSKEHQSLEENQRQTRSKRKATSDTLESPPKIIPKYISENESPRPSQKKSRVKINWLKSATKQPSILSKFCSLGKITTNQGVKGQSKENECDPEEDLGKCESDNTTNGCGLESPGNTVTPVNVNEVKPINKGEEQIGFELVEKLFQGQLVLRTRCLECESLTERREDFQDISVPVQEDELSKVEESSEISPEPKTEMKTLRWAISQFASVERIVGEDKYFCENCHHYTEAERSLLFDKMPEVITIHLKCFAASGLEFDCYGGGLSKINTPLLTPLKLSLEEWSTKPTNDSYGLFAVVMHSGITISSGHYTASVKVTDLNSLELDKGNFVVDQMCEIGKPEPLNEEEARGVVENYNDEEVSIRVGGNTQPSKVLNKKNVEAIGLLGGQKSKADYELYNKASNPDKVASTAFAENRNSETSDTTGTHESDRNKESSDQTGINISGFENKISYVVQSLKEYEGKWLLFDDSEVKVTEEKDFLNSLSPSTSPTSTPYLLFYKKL
#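 USP1/UAF1 complex at 1 nM was preincubated with compound for 15 min at room temperature, then Ub-Rho substrate (150nM final) was added. Fluorescence (480/540 nm) was read kinetically, 6 reads every 60 seconds.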
# D1 PAM: enhances dopamine response at the human D1 receptor. 360,000 tested, 0.036% active. P21728. AID 504651. potentiation, % at 10 µM. HEK293 TREx D1 cells, calcium flux, dopamine EC20 potentiation; in the data active = potentiation above about 30%; also: 0% is about no effect
# TRHR agonist: agonists of human TRH receptor | P34981 | TRHR cells, calcium flux fluo-8, FDSS agonist mode | activation, % at 2 µM | 360,000 tested, 0.18% active | AID 493084; also: 0% is about no effect
#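 TRHR-expressing cells loaded with fluo-8 calcium dye; 23 nL library compound pin-transferred, kinetic FDSS fluorescence (Ex 480/Em 530) recorded about 180 s for agonist-induced calcium release, before a 10 nM TRH EC20 addition for potentiator mode.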
# * hit, by the source's call; ? = inconclusive; / = no result given. Rows were chosen to be rich in hits. Some 4.4% of all compounds tested hit in one or more screens of this group. Rule as the data show it, unless noted: active = activation above about 30%; inactive = the rest.
SMILES,D1 ag,TRHR PAM,D1 antagonist,USP1 inh,D1 PAM,TRHR agonist
CCOc1ccc(C(=O)c2nc3c(n2O)CCCCC3)cc1,3,-1,-25,-11%,-4,0
CC(=O)N1c2ccc(S(=O)(=O)N3CCN(c4ccc(C)cc4C)CC3)cc2CC1C (configuration not stated),0,9,9,4%,-2,-1
CCN1C(=O)C2(c3ccccc31)c1c(oc3ccccc3c1=O)C(=O)N2CCOC (configuration not stated),1,0,-9,-18%,0,0
CC(=O)Nc1ccc(-c2cc(C(=O)O)c3c(-c4ccccc4)[nH]nc3n2)cc1,1,-4,-39*,-6%,0,0
Cc1ccc(-c2nnc(COC(=O)c3cc(=O)[nH]c4ccccc34)o2)cc1,-2,0,-85*,-29%,-1,-1
Oc1ccc(N=Nc2ccc3c(c2)OCCO3)c2ncccc12,41*,-6,2,-5%,8,-1
CC(=O)Nc1ccc(Nc2nc(C)c([N+](=O)[O-])c(N(C)c3ccccc3)n2)cc1,6,6,-32*,5%,-11,0
CC1CCN(c2ccc3nnc(CCC(=O)Nc4ccc(F)c(F)c4)n3n2)CC1,1,-5,-30*,-20%,-8,-1
O=C(COCc1ccccc1)N[C@@H](Cc1ccc(O)cc1)C(=O)O,-3,0,-36*,8%,-3,0
CCCCOc1ccc(C(=O)Nc2ccc3c(c2)N(C(C)=O)CCC3)cc1,0,-7,12,-11%,1,-1
O=C(Nc1ccc(Cl)c(C(F)(F)F)c1)c1cc2nc(-c3ccc4c(c3)OCO4)cc(C(F)(F)F)n2n1,0,-4,-12,-14%,-4,0
COc1ccc(S(=O)(=O)NNC(=O)c2ccccc2-n2cccc2)cc1,1,-3,-61*,0%,-5,0
Cc1nc2ccccn2c(=O)c1CCN1CCC(C(=O)c2ccc(F)cc2)CC1,1,-3,-34*,-25%,-6,0
CCc1ccccc1NC(=O)CSc1nc(-c2ccccc2)nn1C(=O)c1cccc([N+](=O)[O-])c1,3,9,2,/,1,-1
CC(=Nc1cccc(C)c1)c1sc2ccccc2c1O,23,7,3,?,-1,15
O=C(NCc1cc(C(F)(F)F)ccc1Cl)c1cccc2c1C(=O)c1ccc(N3CCC(N4CCCCC4)CC3)cc1S2(=O)=O,/,/,/,-25%,/,/
CCc1ccc(CN(Cc2ccco2)c2cnc(S(C)(=O)=O)nc2C(=O)Nc2ccc(C)c(Cl)c2)cc1,3,-4,14,-14%,4,2
CNCC/C=C1/c2ccccc2CSc2ccccc21,19,0,-51*,-19%,-27,1
O=C(CN1CCC(C(=O)c2ccc(F)cc2)CC1)Nc1ccccc1,7,-7,-56*,-17%,-11,-1
COCCC1CCCCN1C(=O)c1cc(COc2ccc(-n3cncn3)cc2)on1 (configuration not stated),18,-4,-64*,2%,-9,0
Cc1ccc(CSc2nnc(-c3cccs3)n2C)cc1,0,-11,-40*,-4%,-6,0
Cc1nn(-c2ccccn2)c2c1C(c1ccsc1)C1=C(CCCC1=O)N2 (configuration not stated),0,1,-86*,-9%,-4,-1
O=C(Nc1ccc2ccccc2c1)C(c1ccccc1)C1CCCC1 (configuration not stated),4,-3,-23,-26%,-10,1
CCN(CC)S(=O)(=O)c1ccc(N2CCN(CCO)CC2)nc1,2,19,-71*,-11%,-7,-1
CC1=C(SCc2ccccc2)C(=O)c2ccccc2C1=O,/,/,/,16µM*,/,/
SMILES,D1 ag,TRHR PAM,D1 antagonist,USP1 inh,D1 PAM,TRHR agonist
COCCn1c(C)cc(O)c(C(c2ccccc2)N2CCN(c3ccccc3)CC2)c1=O (configuration not stated),-1,-5,0,-10%,-2,0
CN(C)C(CNC(=O)c1cc(S(=O)(=O)N2CCOCC2)ccc1Cl)c1cccs1 (configuration not stated),/,/,/,-21%,/,/
COC(=O)c1c(C)oc2ccc(N(C(C)=O)S(=O)(=O)c3ccccc3)cc12,2,-4,-66*,-19%,-10,0
Cc1cc(OCC(=O)Nc2cccnc2)c2c(C)c(C)c(=O)oc2c1,3,1,-37*,-22%,-20,0
CCc1ccc(C(=O)Nc2cccc(-c3nc4cc(C(C)C)ccc4o3)c2)cc1,2,-2,-5,-24%,-5,1
COc1ccc(-c2c(-c3ccccc3)c(C(=O)C(=O)NCCCN(C)C)n3ccc4cc(OC)c(OC)cc4c23)cc1OC,1,-4,-47*,-14%,9,0
COc1cc(C)ccc1OCCOCCOc1ccc([N+](=O)[O-])cc1,31*,-1,-1,-6%,-1,0
CC(=O)Nc1cccc(-c2nnc(SCC(=O)c3cc([N+](=O)[O-])ccc3Br)o2)c1,0,-17,-9,12%,-5,-1
CC(=O)NCCN=C(C)c1sc2ccccc2c1O,2,2,6,-7%,-7,0
O=C(NC1CCCCCC1)C(=O)NC1CCCC1,5,2,-33*,6%,-1,0
COC(=O)C(C(=O)OC)c1ncc(C(F)(F)F)cc1Cl,-1,-3,5,-23%,0,0
COc1ccc(CCCNC(=O)C2CCC(=O)N(Cc3ccc(Cl)cc3)C2)cc1 (configuration not stated),5,-8,-6,-1%,-4,0
c1ccc(C2CNCCc3ccccc32)cc1 (configuration not stated),15,-10,-42*,-15%,-19,0
Cc1ccccc1C(=O)Nc1ccnn1C1CCN(C(=O)c2ccoc2)CC1,4,1,-45*,-19%,-5,0
Cc1cnc(C(=O)Nc2ccc(F)cc2)cn1,3,2,-1,-17%,-3,0
COC(=O)c1ccc(NC(=O)CC2C(=O)N(c3ccccc3)C(=O)N2Cc2ccc(F)cc2)cc1 (configuration not stated),-2,-1,-4,-2%,-2,1
COc1ccc(F)cc1S(=O)(=O)NCCc1c(C)[nH]c2c(Cl)cccc12,10,-10,-20,-24%,2,1
CCOC(=O)C1=C(C)NC(=O)NC1c1ccc2c(c1)OCO2 (configuration not stated),13,-2,1,-14%,-5,-2

# Screens as filed in PubChem BioAssay.
